Assay results published in the supplement of paper PMC11732987, “Enantioselective OTUD7B fragment discovery through chemoproteomics screening and high-throughput optimisation” (Communications Chemistry, 2025).

Columns and labels:
Experiment in all cases: log2 ratio of Biotin-Ahx-Ub-VS probe labelling (fragment/DMSO); higher = less target engagement (more negative = stronger competition), active = hit call of the paper (q ≤ 0.05, log2 ratio ≤ -1)
Details in all cases: compound concentration: 200 uM; treatment time: 3 h
USP42 = target: T1, USP42 (UniProt Q9H9J4)
T1 sequence (whole entry): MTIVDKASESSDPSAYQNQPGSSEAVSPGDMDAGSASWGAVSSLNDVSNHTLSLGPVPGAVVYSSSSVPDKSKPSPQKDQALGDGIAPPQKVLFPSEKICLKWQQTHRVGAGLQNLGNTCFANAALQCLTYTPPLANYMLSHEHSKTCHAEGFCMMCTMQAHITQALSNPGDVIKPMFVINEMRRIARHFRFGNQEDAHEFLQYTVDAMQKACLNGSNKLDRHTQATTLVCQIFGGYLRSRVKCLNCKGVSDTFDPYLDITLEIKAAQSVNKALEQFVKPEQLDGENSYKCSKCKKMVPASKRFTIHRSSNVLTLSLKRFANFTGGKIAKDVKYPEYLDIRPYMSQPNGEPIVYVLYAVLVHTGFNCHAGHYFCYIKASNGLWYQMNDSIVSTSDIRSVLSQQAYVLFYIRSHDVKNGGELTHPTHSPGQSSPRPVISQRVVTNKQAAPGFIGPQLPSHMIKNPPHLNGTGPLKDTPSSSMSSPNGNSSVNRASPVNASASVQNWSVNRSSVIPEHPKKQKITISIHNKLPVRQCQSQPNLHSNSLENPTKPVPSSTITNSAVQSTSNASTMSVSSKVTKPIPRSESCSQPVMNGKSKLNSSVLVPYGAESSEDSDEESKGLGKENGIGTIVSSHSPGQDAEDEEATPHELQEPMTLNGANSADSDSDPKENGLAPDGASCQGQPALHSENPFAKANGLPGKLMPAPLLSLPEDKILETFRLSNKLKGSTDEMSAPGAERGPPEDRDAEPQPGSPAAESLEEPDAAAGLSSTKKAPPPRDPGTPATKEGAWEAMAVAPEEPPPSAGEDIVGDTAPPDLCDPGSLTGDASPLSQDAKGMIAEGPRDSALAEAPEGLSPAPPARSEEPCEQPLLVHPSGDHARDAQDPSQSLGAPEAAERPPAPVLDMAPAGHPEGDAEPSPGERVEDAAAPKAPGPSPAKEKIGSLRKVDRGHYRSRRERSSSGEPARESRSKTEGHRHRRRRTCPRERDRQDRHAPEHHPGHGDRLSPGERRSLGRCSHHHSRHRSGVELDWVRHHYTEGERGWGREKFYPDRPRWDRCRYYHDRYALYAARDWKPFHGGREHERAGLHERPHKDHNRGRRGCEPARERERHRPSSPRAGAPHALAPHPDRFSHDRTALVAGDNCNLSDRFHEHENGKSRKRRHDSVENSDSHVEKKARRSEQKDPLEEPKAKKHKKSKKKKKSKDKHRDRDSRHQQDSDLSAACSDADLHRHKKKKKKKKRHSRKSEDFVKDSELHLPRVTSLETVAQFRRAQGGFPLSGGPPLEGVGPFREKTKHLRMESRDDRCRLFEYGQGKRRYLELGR
In short: (§1)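 The table lists average log2 ratios of fragment over vehicle, from an unpaired t-test on global-median-normalised Spectronaut label-free quantities. Proteins with ≥2 unique peptides were used. Samples were HEK293T lysate (495 µg) treated in triplicate with fragment at 200 µM or vehicle for 3 h, then with Biotin-Ahx-Ub-VS (0.5 µM final) for 1 h, with labelled DUBs NeutrAvidin-enriched and run by diaPASEF LC-MS/MS.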

USP46 = USP46 (UniProt P62068)
In short: as §1

USP47 = target: T2, USP47 (UniProt Q96K76)
T2 sequence (whole entry): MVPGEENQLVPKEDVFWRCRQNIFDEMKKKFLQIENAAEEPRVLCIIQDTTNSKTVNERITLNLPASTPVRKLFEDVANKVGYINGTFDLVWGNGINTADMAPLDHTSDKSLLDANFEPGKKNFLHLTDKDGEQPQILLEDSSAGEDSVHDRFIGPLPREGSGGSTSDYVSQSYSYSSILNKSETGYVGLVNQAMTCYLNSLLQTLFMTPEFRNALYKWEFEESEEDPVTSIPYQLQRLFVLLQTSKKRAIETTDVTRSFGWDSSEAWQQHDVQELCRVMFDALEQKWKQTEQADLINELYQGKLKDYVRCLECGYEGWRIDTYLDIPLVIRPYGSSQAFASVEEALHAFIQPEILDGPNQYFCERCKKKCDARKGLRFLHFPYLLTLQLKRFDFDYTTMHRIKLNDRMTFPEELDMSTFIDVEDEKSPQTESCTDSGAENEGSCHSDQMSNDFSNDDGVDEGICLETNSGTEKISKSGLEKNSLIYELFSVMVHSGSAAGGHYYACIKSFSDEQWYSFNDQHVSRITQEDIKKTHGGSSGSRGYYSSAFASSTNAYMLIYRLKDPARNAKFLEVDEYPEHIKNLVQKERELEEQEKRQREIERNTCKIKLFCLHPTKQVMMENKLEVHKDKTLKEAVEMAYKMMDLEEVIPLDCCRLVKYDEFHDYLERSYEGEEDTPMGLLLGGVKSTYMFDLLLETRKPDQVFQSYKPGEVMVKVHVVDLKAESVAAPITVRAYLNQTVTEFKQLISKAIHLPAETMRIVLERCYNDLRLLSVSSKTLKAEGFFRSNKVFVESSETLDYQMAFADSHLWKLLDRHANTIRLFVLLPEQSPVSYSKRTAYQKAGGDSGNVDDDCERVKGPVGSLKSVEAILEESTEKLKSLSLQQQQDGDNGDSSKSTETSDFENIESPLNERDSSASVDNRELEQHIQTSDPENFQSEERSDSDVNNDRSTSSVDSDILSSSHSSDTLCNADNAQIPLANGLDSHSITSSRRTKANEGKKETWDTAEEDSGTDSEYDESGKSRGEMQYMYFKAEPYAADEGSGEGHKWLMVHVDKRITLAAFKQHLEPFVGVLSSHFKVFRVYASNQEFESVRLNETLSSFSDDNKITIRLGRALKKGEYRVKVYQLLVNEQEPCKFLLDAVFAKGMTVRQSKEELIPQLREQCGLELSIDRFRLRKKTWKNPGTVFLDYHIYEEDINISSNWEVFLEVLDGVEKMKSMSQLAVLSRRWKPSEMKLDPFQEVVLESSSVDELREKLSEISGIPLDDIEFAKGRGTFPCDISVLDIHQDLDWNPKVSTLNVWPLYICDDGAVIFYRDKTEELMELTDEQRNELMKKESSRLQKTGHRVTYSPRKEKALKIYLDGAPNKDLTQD
In short: as §1

USP48 = target: T3, USP48 (UniProt Q86UV5)
T3 sequence (whole entry): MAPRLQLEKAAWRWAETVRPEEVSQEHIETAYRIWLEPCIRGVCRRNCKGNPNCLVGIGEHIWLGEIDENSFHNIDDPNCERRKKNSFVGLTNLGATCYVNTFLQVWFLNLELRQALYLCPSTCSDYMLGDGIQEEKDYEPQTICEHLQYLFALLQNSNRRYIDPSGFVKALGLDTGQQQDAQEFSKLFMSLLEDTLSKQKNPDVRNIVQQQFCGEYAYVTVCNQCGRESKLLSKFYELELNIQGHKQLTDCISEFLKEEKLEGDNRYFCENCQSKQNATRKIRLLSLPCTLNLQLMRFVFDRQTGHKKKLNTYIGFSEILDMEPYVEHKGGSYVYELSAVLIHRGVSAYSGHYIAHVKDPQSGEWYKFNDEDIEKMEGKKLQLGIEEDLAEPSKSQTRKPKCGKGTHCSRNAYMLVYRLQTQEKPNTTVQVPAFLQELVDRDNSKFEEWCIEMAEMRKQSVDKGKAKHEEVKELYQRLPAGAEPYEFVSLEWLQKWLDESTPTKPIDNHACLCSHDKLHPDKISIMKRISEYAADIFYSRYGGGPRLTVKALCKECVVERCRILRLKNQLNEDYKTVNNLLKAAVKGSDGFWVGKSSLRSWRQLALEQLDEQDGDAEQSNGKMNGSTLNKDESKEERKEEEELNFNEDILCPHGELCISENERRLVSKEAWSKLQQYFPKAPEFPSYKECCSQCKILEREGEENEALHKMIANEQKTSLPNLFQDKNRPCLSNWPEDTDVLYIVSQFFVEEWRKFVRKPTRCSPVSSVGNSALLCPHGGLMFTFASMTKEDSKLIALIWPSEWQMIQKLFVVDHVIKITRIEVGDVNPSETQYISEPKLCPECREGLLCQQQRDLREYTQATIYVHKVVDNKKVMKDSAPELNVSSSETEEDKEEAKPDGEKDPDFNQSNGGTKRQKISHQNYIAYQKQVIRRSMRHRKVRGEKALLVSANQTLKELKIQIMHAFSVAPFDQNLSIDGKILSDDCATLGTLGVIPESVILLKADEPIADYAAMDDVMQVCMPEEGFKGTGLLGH
In short: as §1

USP5 = target: T4, USP5 (UniProt P45974)
T4 sequence (whole entry): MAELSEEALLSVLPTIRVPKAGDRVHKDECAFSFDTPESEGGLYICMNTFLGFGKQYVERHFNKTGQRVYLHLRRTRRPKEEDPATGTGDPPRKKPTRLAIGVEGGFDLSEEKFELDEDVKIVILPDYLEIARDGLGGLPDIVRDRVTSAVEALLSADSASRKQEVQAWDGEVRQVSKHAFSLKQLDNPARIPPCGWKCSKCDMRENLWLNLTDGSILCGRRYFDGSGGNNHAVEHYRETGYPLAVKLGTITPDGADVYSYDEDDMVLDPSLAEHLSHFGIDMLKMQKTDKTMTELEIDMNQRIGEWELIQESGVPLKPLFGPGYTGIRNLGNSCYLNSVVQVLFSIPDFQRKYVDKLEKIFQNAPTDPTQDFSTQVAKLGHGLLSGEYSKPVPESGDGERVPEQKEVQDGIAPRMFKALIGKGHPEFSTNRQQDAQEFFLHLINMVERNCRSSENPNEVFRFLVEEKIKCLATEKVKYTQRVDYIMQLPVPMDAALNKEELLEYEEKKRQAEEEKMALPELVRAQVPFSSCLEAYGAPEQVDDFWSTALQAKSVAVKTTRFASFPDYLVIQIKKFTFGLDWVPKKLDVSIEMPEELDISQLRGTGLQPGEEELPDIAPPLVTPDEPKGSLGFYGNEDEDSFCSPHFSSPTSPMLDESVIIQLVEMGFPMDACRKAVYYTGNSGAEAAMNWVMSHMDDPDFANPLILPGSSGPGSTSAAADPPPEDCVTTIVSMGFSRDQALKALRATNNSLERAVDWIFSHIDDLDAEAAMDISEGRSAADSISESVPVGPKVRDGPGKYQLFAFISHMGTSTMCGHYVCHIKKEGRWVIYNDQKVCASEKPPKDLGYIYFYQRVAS
In short: as §1

USP54 = USP54 (UniProt Q70EL1)
In short: as §1

USP7 = USP7 (UniProt Q93009)
In short: as §1

USP8 = target: T5, USP8 (UniProt P40818)
T5 sequence (whole entry): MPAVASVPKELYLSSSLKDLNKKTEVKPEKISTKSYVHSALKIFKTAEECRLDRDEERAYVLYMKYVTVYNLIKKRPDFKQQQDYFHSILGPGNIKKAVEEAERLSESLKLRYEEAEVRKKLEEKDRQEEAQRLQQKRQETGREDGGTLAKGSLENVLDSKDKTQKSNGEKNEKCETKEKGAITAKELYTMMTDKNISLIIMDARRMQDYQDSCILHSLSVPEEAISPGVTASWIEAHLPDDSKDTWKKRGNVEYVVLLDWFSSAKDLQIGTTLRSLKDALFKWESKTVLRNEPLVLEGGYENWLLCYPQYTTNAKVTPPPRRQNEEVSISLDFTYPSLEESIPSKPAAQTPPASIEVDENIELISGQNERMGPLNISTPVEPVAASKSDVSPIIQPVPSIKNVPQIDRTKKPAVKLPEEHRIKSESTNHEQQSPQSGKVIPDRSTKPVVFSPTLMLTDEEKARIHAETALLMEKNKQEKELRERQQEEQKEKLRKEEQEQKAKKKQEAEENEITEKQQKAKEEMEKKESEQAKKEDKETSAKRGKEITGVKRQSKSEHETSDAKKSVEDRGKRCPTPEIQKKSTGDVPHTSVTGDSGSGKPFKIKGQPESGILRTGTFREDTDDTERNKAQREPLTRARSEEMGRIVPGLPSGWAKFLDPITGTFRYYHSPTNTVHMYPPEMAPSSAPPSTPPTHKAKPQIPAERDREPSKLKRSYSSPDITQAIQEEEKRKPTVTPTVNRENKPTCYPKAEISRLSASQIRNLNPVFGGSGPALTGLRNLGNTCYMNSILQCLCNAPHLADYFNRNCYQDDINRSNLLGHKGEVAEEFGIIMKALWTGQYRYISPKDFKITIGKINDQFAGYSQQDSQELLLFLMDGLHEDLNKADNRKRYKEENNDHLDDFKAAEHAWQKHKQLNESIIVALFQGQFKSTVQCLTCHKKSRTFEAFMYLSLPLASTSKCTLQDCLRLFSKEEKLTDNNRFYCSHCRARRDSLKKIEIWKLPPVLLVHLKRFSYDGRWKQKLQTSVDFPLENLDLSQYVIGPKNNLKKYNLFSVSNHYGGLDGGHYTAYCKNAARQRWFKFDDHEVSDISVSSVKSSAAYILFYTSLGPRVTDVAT
In short: as §1

USP9X = USP9X (UniProt Q93008)
In short: as §1

UniProt O00487 = target: UniProt O00487
In short: as §1

Measured: log2 ratio of Biotin-Ahx-Ub-VS probe labelling

Sequence of UniProt O00487 (O00487 whole entry): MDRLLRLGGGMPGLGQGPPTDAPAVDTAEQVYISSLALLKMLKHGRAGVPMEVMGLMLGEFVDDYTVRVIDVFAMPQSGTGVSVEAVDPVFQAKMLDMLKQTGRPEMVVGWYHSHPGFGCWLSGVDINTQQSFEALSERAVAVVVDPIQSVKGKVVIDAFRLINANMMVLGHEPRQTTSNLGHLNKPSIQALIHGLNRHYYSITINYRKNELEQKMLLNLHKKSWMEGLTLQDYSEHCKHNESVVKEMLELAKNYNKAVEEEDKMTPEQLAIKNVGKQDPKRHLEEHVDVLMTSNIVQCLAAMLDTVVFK
Sequence of USP46 (P62068 whole entry): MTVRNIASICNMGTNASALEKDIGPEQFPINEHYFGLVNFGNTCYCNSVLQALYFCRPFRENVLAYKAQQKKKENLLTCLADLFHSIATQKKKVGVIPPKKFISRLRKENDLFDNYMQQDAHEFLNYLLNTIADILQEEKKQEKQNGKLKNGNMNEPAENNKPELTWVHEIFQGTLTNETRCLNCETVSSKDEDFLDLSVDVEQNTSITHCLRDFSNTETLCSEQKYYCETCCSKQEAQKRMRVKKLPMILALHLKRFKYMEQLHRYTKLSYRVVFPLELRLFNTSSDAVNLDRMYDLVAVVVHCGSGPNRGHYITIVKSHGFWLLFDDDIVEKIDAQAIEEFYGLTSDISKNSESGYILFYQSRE
Sequence of USP9X (Q93008 whole entry): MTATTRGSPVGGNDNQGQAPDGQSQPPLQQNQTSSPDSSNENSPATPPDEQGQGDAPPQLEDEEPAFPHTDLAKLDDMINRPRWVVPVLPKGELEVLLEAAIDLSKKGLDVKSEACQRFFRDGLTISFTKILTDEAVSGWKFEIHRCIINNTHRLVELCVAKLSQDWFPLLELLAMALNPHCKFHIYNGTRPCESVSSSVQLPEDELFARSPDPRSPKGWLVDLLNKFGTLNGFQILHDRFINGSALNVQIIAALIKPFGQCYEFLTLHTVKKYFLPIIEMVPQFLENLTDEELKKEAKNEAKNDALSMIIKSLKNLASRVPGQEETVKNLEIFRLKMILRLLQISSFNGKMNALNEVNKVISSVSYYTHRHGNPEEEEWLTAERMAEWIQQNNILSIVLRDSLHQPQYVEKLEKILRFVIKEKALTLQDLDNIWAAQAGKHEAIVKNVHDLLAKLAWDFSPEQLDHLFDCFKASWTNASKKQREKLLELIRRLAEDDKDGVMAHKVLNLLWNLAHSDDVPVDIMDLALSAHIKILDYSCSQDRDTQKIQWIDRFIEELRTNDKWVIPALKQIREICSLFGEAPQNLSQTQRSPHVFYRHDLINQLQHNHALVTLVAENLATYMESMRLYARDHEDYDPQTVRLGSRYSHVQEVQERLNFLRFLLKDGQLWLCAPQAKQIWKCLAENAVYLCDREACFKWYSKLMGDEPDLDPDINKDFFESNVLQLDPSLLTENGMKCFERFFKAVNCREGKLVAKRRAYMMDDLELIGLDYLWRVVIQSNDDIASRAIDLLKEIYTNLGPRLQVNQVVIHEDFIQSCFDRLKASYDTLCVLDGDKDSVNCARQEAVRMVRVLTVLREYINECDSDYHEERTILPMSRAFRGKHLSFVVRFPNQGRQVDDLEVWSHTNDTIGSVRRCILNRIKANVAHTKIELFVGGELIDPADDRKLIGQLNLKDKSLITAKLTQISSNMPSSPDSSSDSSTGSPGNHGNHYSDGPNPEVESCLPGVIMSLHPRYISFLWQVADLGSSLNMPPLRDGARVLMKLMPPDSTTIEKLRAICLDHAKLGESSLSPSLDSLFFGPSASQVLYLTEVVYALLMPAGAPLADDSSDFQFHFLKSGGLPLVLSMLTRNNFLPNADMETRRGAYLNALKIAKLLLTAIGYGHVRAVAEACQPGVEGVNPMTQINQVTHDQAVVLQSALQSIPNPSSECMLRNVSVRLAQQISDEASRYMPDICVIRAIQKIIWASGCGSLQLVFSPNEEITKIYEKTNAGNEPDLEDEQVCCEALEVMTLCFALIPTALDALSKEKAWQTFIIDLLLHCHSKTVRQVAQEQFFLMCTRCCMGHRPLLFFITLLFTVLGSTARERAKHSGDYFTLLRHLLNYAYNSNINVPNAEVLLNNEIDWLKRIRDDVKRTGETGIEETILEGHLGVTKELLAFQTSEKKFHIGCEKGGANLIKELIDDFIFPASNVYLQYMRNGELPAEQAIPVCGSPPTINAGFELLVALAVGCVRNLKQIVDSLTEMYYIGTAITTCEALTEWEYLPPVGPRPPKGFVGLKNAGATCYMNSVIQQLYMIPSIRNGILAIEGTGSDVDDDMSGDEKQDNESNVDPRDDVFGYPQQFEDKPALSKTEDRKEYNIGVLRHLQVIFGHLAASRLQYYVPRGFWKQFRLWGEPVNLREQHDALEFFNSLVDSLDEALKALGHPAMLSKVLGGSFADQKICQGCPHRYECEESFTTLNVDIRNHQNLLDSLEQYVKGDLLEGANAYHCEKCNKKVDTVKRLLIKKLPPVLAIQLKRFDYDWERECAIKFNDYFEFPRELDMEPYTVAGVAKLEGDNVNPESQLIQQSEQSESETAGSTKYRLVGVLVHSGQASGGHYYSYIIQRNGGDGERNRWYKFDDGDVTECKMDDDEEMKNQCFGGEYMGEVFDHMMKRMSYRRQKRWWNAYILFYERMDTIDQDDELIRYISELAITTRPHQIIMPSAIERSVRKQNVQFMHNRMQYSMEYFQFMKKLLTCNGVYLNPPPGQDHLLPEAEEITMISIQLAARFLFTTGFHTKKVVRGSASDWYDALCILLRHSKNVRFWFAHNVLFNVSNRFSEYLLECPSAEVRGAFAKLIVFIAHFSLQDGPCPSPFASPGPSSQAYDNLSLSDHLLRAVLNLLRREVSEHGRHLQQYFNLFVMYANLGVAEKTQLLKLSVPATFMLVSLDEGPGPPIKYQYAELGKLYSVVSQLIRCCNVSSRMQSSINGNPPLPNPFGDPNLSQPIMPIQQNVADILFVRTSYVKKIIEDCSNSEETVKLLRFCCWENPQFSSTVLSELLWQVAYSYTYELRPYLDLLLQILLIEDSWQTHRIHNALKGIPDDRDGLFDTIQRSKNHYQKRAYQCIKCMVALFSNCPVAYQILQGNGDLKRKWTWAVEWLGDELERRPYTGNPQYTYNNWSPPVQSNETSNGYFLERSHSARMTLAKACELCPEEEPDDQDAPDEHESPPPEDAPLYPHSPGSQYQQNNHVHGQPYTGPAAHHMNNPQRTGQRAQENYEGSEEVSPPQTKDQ
Sequence of USP54 (Q70EL1 whole entry): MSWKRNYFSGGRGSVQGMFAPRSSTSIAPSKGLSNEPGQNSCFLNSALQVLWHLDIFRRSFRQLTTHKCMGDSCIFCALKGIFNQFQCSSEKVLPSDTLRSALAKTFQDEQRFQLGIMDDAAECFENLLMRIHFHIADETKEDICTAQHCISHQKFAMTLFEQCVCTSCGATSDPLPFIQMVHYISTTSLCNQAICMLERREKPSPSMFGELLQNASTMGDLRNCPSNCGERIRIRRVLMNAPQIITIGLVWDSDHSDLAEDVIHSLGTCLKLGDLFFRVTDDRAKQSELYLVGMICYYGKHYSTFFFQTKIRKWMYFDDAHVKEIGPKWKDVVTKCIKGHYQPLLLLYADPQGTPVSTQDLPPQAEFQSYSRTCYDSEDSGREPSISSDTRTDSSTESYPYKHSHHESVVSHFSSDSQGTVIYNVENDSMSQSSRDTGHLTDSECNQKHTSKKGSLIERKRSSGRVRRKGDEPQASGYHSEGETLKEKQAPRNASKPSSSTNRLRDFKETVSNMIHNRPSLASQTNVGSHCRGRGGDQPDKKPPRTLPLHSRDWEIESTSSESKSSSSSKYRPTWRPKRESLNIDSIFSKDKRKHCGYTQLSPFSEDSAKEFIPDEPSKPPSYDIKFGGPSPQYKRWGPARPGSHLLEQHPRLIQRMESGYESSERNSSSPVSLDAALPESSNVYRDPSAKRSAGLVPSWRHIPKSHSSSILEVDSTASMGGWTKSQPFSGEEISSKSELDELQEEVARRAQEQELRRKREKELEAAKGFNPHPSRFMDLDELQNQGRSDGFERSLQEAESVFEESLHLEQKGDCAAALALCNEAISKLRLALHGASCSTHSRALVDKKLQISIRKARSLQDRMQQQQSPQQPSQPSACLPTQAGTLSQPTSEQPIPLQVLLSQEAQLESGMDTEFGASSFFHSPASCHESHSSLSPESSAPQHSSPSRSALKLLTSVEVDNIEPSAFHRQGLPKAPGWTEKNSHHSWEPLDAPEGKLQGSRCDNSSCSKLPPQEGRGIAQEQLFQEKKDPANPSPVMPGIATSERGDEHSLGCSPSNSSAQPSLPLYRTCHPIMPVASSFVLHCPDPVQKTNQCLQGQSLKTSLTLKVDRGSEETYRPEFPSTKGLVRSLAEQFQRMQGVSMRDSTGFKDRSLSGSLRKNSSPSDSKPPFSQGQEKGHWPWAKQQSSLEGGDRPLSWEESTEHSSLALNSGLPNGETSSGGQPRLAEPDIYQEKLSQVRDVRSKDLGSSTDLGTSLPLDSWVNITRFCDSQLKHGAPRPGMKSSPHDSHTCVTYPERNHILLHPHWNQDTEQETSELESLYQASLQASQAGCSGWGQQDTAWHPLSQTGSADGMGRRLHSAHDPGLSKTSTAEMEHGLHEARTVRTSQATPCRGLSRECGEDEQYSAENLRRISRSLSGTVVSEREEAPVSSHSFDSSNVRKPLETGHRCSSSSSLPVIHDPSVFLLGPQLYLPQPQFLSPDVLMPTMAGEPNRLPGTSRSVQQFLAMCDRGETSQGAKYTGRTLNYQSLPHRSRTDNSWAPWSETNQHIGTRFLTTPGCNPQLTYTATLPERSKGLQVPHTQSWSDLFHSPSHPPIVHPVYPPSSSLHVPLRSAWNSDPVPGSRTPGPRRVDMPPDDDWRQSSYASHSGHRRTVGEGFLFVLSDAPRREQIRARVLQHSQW

CCCn1nccc1NC(=O)CCl
inactive: USP42 0.302 | USP46 -0.137 | USP47 -0.323 | USP48 -0.124 | USP5 -0.757 | USP54 0.705 | USP7 -0.254 | USP8 -0.318 | USP9X -0.239 | UniProt O00487 -0.102
